{"source": "PubChem BioAssay AID686934", "about": "(National Center for Advancing Translational Sciences (NCATS), 2013)", "note": "Inconclusive results are not listed. The source made the active and inactive calls. Calls come from the whole dose curve; as a rule, active = well fitted curve in the direction sought with a large enough effect; inconclusive = small, poorly fitted or top-dose-only effect, or another doubt; inactive = no such curve, though single readings can be large or run the other way.", "data": [{"assay": "qHTS screen for small molecules that inhibit ELG1-dependent DNA repair: SAR in Cell-Based Luciferin Counter Assay", "conditions": "cell-based luciferase counter-screen, luminescence; series mostly up to 45.7 µM", "source_text": "Cancer cells divide rapidly compared to normal cells in the body. During cell division, cancer cells need to duplicate their genome by DNA replication. The failure of genome duplication leads to cancer cells' death. Therefore, inhibitors of DNA replication could specifically kill cancer cells. Based on this concept, many chemotherapeutic agents were developed and have been used to treat cancer patients. However, there are a limited number of agents available in the clinical setting, and some of those that do exist have low efficacy and severe side effects. Therefore, if we can find the compounds that effectively block DNA replication either by directly damaging DNA or by inhibiting other cellular mechanisms, the options for cancer treatment will be broadened. With this in mind, we developed a quantitative high-throughput ELG1-luciferase reporter gene assay. Small molecules that specifically block ELG1 function in response to DNA damage can be identified by monitoring the suppression of luciferase activity. Since ELG1 defines a pathway for repairing DNA damage, agents blocking ELG1 function can be used to sensitize cancer cells to chemotherapeutic agents whose mechanism of action involves the induction of DNA damage. This assays is a counterscreen, that is more specifically, a cell-based luciferase assay following treatment with putative ELG1 antagonists to eliminate luciferase enhancers/inhibitors NIH Molecular Libraries Probe Production Network [MLPCN] NIH Chemical Genomics Center [NCGC] MLPCN Grant: R03 MH092164 Assay Provider: Kyungjae Myung, NHGRI, NIH\n3 uL of substrate reagent will be pipetted into each well in 1536-well white, solid-bottom plates using a FRD dispenser, followed by addition of 23 nL of DMSO or compounds by pintool. After compound addition, 1 µL of luciferase will be added into the wells. The plates will be read in a ViewLux CCD-based plate reader.", "values": [{"molecule": "ICC[n+]1csc2ccccc21", "outcome": "inactive"}, {"molecule": "O=C(c1cc2ccccc2[nH]1)c1cc2cc(O)ccc2[nH]1", "outcome": "inactive"}, {"molecule": "NC(=O)C1CCN(c2cc(-c3ccc4c(c3)OCCCO4)ncn2)CC1", "outcome": "inactive"}, {"molecule": "COc1cccc2c1C(=O)/C(=C\\c1ccc(N(C)C)cc1)C2", "outcome": "inactive"}, {"molecule": "CN(C)c1ccc(N=Nc2ccc(/C=C/c3ccnc4ccccc34)cc2)cc1", "outcome": "inactive"}, {"molecule": "Oc1cc2cc(-c3csc(-c4ccc(F)cc4)n3)cc3c2n1CCC3", "outcome": "inactive"}, {"molecule": "O=C(/C=C/C#Cc1cccc(NS(=O)(=O)c2ccccc2)c1)NO", "outcome": "inactive"}, {"molecule": "O=C(Cc1ccc(OCCCc2ccccc2)cc1)NO", "outcome": "inactive"}, {"molecule": "CN(C)N=Nc1ccc(/C=C2\\C=Cc3ccccc32)cc1", "outcome": "inactive"}, {"molecule": "CC(C)CN(C)c1ccc(/C=C2\\C=Cc3ccccc32)cc1", "outcome": "inactive"}, {"molecule": "CN(C)c1ccc(/C=C2\\C=Cc3ccccc32)c(F)c1", "outcome": "inactive"}, {"molecule": "COc1cccc([C@@H]2Oc3ccc(OC)cc3C(=O)[C@H]2OC(=O)NS(=O)(=O)c2ccc(C)cc2)c1", "outcome": "inactive"}, {"molecule": "CCCC(=O)Oc1ccc2[nH]c(C(=O)c3cc4ccccc4[nH]3)cc2c1", "outcome": "inactive"}, {"molecule": "CC(=O)Nc1ccc(/C=C/c2sc3ccccc3[n+]2CCCCI)cc1", "outcome": "inactive"}, {"molecule": "CN(C)c1cccc(-c2nnc(N3CCC(C(N)=O)CC3)s2)c1", "outcome": "inactive"}, {"molecule": "O=C(Nc1ccccn1)c1sc2ccccc2c1Cl", "outcome": "inactive"}, {"molecule": "CC(C)C(=O)SCCCCCCC(=O)Nc1nc(-c2ccccc2)cs1", "outcome": "inactive"}, {"molecule": "O=c1[nH]c(=O)n([C@@H]2C[C@H](O)[C@H](CO)O2)cc1C(F)(F)F", "outcome": "inactive"}, {"molecule": "O=c1[nH]c(=O)n([C@@H]2O[C@H](CO)[C@@H](O)[C@H]2O)cc1F", "outcome": "inactive"}, {"molecule": "CC(=O)Oc1ccc(-c2nc(-c3ccccc3)no2)cc1", "outcome": "inactive"}, {"molecule": "CCCCCn1ncc2c3sc(C)cc3n(C)c2c1=O", "outcome": "inactive"}, {"molecule": "CC(=O)OCC1=C[C@H]2[C@@H]3C(C)(C)[C@]3(OC(C)=O)C[C@@H](C)[C@]2(O)[C@@H]2C=C(C)C(=O)[C@@]2(O)C1", "outcome": "inactive"}, {"molecule": "O=c1[nH]c(-c2ccc(-c3cccc(Cl)c3)o2)nc2ccccc12", "outcome": "inactive"}, {"molecule": "c1cncc(CNc2ncnc3ccc(-c4ccoc4)cc23)c1", "outcome": "inactive"}, {"molecule": "COc1cc(C)c2c(=O)cc(-c3ccccc3)oc2c1", "outcome": "inactive"}, {"molecule": "Cc1nc(Nc2nc3ccccc3o2)nc2c1CCCC2", "outcome": "inactive"}, {"molecule": "Cc1csc(CNc2ncnc3ccc(-c4ccoc4)cc23)c1", "outcome": "inactive"}, {"molecule": "Oc1ccc(CCc2ccccc2F)c2cccnc12", "outcome": "inactive"}, {"molecule": "COC(=O)Nc1nc2ccc(C(=O)c3cccs3)cc2[nH]1", "outcome": "inactive"}, {"molecule": "N#Cc1ccc(-c2ccc(-c3nc4ccccc4c(=O)[nH]3)o2)cc1", "outcome": "inactive"}, {"molecule": "Oc1ccc(/C=C/c2c(F)cccc2F)c2cccnc12", "outcome": "inactive"}, {"molecule": "COc1ccc(OC)c(-c2nnc3n2N=C(c2ccc(OC)c(OC)c2)CS3)c1", "outcome": "inactive"}, {"molecule": "O=S(=O)(c1c(F)cccc1F)N1CCN(S(=O)(=O)c2c(F)cccc2F)CC1", "outcome": "inactive"}, {"molecule": "COc1ccc(-c2nc(-c3cccnc3)no2)cc1", "outcome": "inactive"}, {"molecule": "COc1ccccc1/C=C/c1nc2ccccc2s1", "outcome": "inactive"}, {"molecule": "O=C(NC1CCCC1)c1cc(-c2cccs2)on1", "outcome": "inactive"}, {"molecule": "CN(C)c1ccc(/C=C2\\CCc3ccccc32)cc1", "outcome": "inactive"}, {"molecule": "Nc1ccc2cccnc2c1", "outcome": "inactive"}, {"molecule": "CNC(=O)c1cc(-c2cccs2)on1", "outcome": "inactive"}, {"molecule": "Cc1ccnc(NC(=S)N2CCN(c3ccc(N)cc3)CC2)c1", "outcome": "inactive"}]}]}
